Sampled rows, rich in hits. Any-hit rate of the full collection: about 19%.
DT40 TDP1 CPT – DT40-hTDP1 cell growth loss with CPT | chicken DT40 Tdp1-/-;hTDP1 cells + 20 nM CPT, ATP luminescence, 48 h | AID 686979 | Potency, µM (titrated, usually from 46.2 µM), for inactives: top-dose activity change, negative = growth inhibition, hits mostly inhibitors | 12% of 420,000 active; also: nearly all actives have a fitted effect of over 55% in size
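Cell growth measured by CellTiter-Glo luminescence after a minimum 48 h, 37 C compound exposure with 20 nM CPT in Tdp1-knockout DT40 cells stably expressing hTDP1, seeded 400/well; qHTS titration format.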
HT1080NT lethal – kills 2HG-producing HT-1080-NT fibrosarcoma cells | HT-1080-NT fibrosarcoma viability, CellTiter-Glo ATP luminescence, 48 h | Potency, µM (series often up to 46.1 µM), without a hit: at the highest dose activity, negative = less viability, actives largely listed as cytotoxic | AID 686970 | 1.6% of 360,000 active;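 also: NT is the 2HG producing partner of a matched IDH1 knockdown line; 0% = DMSO-treated cells and -100% = media-only wells without cells; nearly all actives have a fitted effect of over 55% in size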
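Luminescent CellTiter-Glo readout after 48 hours of compound exposure at 37 degrees C defined viability of HT-1080-NT cells. Activity was normalized to DMSO wells and cell-free media wells; concentration-response curves were fitted and assigned curve classes.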
KB-V1 MDR tox – kills drug-selected multidrug resistant KB-V1 cells. KB-V1 MDR cells viability, CellTiter-Glo, 72 h. Potency, µM (titrated, usually from 46.1 µM), actives largely listed as cytotoxic. 3.4% of 400,000 active; also: nearly all actives have a fitted effect of over 60% in size
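Cytotoxicity toward P-gp-expressing KB-V1 cells was determined as loss of CellTiter-Glo luminescence after 72 h at 37 degrees C. Compounds were tested in quantitative HTS format across a concentration range, with curves fitted to normalized data.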
KB-3-1 tox – kills parental KB-3-1 adenocarcinoma cells; KB-3-1 viability, CellTiter-Glo ATP luminescence, 72 h; 1.4% of 400,000 active; Potency, µM (doses to about 46.1 µM), actives largely listed as cytotoxic; also: nearly all actives have a fitted effect of over 60% in size
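Viability of parental KB-3-1 cells, measured by CellTiter-Glo luminescence, followed a 72 h incubation at 37 °C with pinned compounds in phenol-red-free DMEM containing 10% FBS.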
HT1080 IDH1KD tx – toxicity to HT-1080 IDH1 knockdown cells (counter line); HT-1080 IDH1 knockdown viability, ATP luminescence, 48 h; Potency, µM (series often up to 46.1 µM), without a hit: top-dose activity, negative = toxicity, usual class: cytotoxic; 2% of 360,000 active; AID 686971;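 also: 0% = DMSO wells and -100% = cell-free medium wells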
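Viability of IDH1-knockdown HT-1080 fibrosarcoma cells was assessed by CellTiter-Glo after 48 h at 37 °C with titrated compound; concentration-effect curves were classified by fit quality and response size.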
TDP1 cell noCPT – qHTS for Inhibitors of human tyrosyl-DNA phosphodiesterase 1 (TDP1): qHTS in cells in absence of CPT | DT40 Tdp1-/- hTDP1 cells, no CPT, ATP luminescence, 48 h | Potency, µM (doses to about 46.2 µM), for the others: at the top dose activity change, negative = growth inhibition, usual class: inhibitors | 15% of 420,000 active | AID 686978, 2013; also: nearly all actives have a fitted effect of over 55% in size
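Camptothecin absent (DMSO only). Human TDP1-complemented DT40 knockout cells, 400 cells/well, 37 °C for minimum 48 hr; ATP measured via CellTiter-Glo, 30 min dark incubation, luminescence.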
Numbers without * were called inactive. Calls follow the shape of the dose curve; as a rule, active = well fitted curve in the direction sought with a large enough effect; inconclusive = small, poorly fitted or top-dose-only effect, or another doubt; inactive = no such curve, though single readings can be large; an effect the other way counts as inactive or inconclusive. Unless noted, % is scaled to controls: 0 for no effect and ±100 for the full control effect; potency is read from the fitted curve at half-maximal effect.

Results for Cc1ccc(S(=O)(=O)N(C)Cc2ccc(C(=O)NN=C(CC(C)C)CC(C)C)cc2)cc1 ?
DT40 TDP1 CPT: inconclusive; HT1080NT lethal: 5%; KB-V1 MDR tox: 2.3µM*; KB-3-1 tox: inconclusive; HT1080 IDH1KD tx: -21%; TDP1 cell noCPT: 23µM*

How did COc1ccc(CNC(=O)c2ccc3nc(CCc4ccccc4)oc3c2)cc1OC do in these assays?
DT40 TDP1 CPT: 18µM*; KB-V1 MDR tox: inconclusive; KB-3-1 tox: inactive; TDP1 cell noCPT: 16µM*

How did CCN1C(=O)[C@H]2[C@@H](c3ccc(C)cc3)N3C(=O)N(c4ccc(C(F)(F)F)cc4)C(=O)[C@@]3(CC(C)C)[C@H]2C1=O do in these assays?
DT40 TDP1 CPT: inconclusive; HT1080NT lethal: 0%; KB-V1 MDR tox: inactive; KB-3-1 tox: inconclusive; HT1080 IDH1KD tx: -19%; TDP1 cell noCPT: 16µM*

Results for CCN(C[C@H]1N[C@@](Cc2ccccc2)(C(=O)OC)[C@H]2C(=O)N(Cc3ccccc3)C(=O)[C@@H]12)C(=O)C1CCCCC1 ?
DT40 TDP1 CPT: inconclusive; HT1080NT lethal: 0%; KB-V1 MDR tox: inactive; KB-3-1 tox: inactive; HT1080 IDH1KD tx: 0%; TDP1 cell noCPT: 13µM*

Results for O=S(=O)(CC=CCS(=O)(=O)c1ccccc1)c1ccccc1 ?
DT40 TDP1 CPT: 5%; HT1080NT lethal: -3%; KB-V1 MDR tox: inactive; KB-3-1 tox: inactive; HT1080 IDH1KD tx: 8%; TDP1 cell noCPT: -23%

How did Cc1cccc(C)c1NC(=O)Cn1c(=O)n(Cc2ccccc2)c(=O)c2c(C)c(C(=O)N(C)C)sc21 do in these assays?
DT40 TDP1 CPT: 16µM*; KB-V1 MDR tox: inactive; KB-3-1 tox: inactive; TDP1 cell noCPT: inconclusive

What do the screens show for `Oc1cccc(NC(=S)N=Nc2c(O)[nH]c3ccc(Br)cc23)c1`?
DT40 TDP1 CPT: inconclusive; HT1080NT lethal: inconclusive; KB-V1 MDR tox: inactive; KB-3-1 tox: inconclusive; HT1080 IDH1KD tx: 21µM*; TDP1 cell noCPT: inconclusive

Results for Cc1ccc(S(=O)(=O)N2CCC(C(=O)Nc3ccccc3N3CCCC3)CC2)cc1C ?
DT40 TDP1 CPT: -21%; HT1080NT lethal: 0%; KB-V1 MDR tox: inconclusive; KB-3-1 tox: inactive; HT1080 IDH1KD tx: 0%; TDP1 cell noCPT: inconclusive

What do the screens show for `COc1cc(/C=N/NC(=O)COc2cccc(F)c2)ccc1OS(=O)(=O)c1ccc(C)cc1`?
DT40 TDP1 CPT: 18µM*; HT1080NT lethal: -1%; KB-V1 MDR tox: 5.8µM*; KB-3-1 tox: inconclusive; HT1080 IDH1KD tx: inconclusive; TDP1 cell noCPT: 26µM*

Results for CCOc1ccc(N(CCC#N)S(=O)(=O)c2ccc(OC)cc2)cc1 ?
DT40 TDP1 CPT: inconclusive; HT1080NT lethal: inconclusive; KB-V1 MDR tox: 21µM*; KB-3-1 tox: inconclusive; HT1080 IDH1KD tx: inconclusive; TDP1 cell noCPT: inconclusive

How did COC(=O)c1ccccc1NC(=O)Cn1c(=O)n(Cc2ccccc2)c(=O)c2c(C)c(C)sc21 do in these assays?
DT40 TDP1 CPT: 2%; HT1080NT lethal: 11%; KB-V1 MDR tox: inactive; KB-3-1 tox: inactive; HT1080 IDH1KD tx: 10%; TDP1 cell noCPT: -10%

What do the screens show for `CNc1ccc(-c2nc(-c3ccccn3)no2)cc1[N+](=O)[O-]`?
DT40 TDP1 CPT: -11%; KB-V1 MDR tox: inactive; KB-3-1 tox: inactive; TDP1 cell noCPT: -17%

How did N#CCCSc1ncnc2c1oc1ccccc12 do in these assays?
DT40 TDP1 CPT: -8%; HT1080NT lethal: 3%; KB-V1 MDR tox: 12µM*; KB-3-1 tox: inconclusive; HT1080 IDH1KD tx: inconclusive; TDP1 cell noCPT: -17%
